From PubChem BioAssay AID1159580 (chemical genetic matrix, 2015)
Values joined by “and” are separate entries in the source; they are usually repeats but may differ in a detail not shown here. Identical values can stand only once. Out of some 5,500 compounds screened, about 2,000 (36%) were called active. Inconclusive results (about 18%) are left out. No stated cut-off is given here; in the data, active means normalized growth mostly below about 0.91 (no sharp cut-off); inconclusive means no clear call, values can overlap the other calls; inactive means mostly above about 0.92. Some of the results follow.

Assay: chemical genetic growth profiling, strain panel (AID 1159580);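 further: tested at 20 µM; growth read once vehicle control cultures reached saturation at 30 °C; 1 = growth at the plate median or of vehicle wells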
Conditions: S. cerevisiae deletion strains, growth OD

Measured: normalized growth

CN1CCC(=C2c3ccccc3Sc3ccccc32)CC1
inactive: locus YAL013W, strain DEP1, stronger effect = lower value 0.994 | locus YAL021C, strain ccr4, stronger effect = lower value 0.936 | locus YAL026C, strain drs2, stronger effect = lower value 0.994 | locus YAL030W, strain snc1, stronger effect = lower value 1.03 | locus YBL061C, strain skt5, stronger effect = lower value 1.04 | locus YBR009C, strain hhf1, stronger effect = lower value 1.06 | locus YBR023C, strain chs3, stronger effect = lower value 1.02 | locus YBR171W, strain sec66, stronger effect = lower value 1.04 | locus YBR229C, strain ROT2, stronger effect = lower value 0.998 | locus YBR231C, strain swc5, stronger effect = lower value 1.05 | locus YBR279W, strain paf1, stronger effect = lower value 1.02 | locus YCL011C, strain gbp2, stronger effect = lower value 1.04 | locus YCL016C, strain dcc1, stronger effect = lower value 1.03 | locus YCL029C, strain bik1, stronger effect = lower value 1.05 | locus YCL061C, strain MRC1, stronger effect = lower value 1.04 | locus YCL069W, strain vba3, stronger effect = lower value 1.02 | locus YCR088W, strain abp1, stronger effect = lower value 1.03 | locus YDL005C, strain med2, stronger effect = lower value 1.05 | locus YDL035C, strain GPR1, stronger effect = lower value 0.951 | locus YDL040C, strain nat1, stronger effect = lower value 1.01 | locus YDL074C, strain BRE1, stronger effect = lower value 0.986 | locus YDL101C, strain DUN1, stronger effect = lower value 1.03 | locus YDL134C, strain PPH21, stronger effect = lower value 1.01 | locus YDL185W, strain tfp1, stronger effect = lower value 1.01 | locus YDL192W, strain arf1, stronger effect = lower value 1.01 | locus YDR001C, strain nth1, stronger effect = lower value 1.02 | locus YDR069C, strain doa4, stronger effect = lower value 1.02 | locus YDR101C, strain arx1, stronger effect = lower value 1.01 | locus YDR150W, strain NUM1, stronger effect = lower value 1.01 | locus YDR159W, strain sac3, stronger effect = lower value 1.07 | locus YDR162C, strain NBP2, stronger effect = lower value 1.01 | locus YDR195W, strain ref2 1.11 | locus YDR297W, strain sur2, stronger effect = lower value 1.03 | locus YDR318W, strain mcm21, stronger effect = lower value 1.01 | locus YDR334W, strain swr1, stronger effect = lower value 1.03 | locus YDR335W, strain msn5, stronger effect = lower value 1.02 | locus YDR388W, stronger effect = lower value 0.955 | locus YDR392W, strain spt3, stronger effect = lower value 0.982 | locus YDR502C, strain sam2, stronger effect = lower value 0.995 | locus YEL003W, strain gim4, stronger effect = lower value 1.03 | locus YEL037C, strain rad23, stronger effect = lower value 1.02 | locus YEL061C, strain CIN8 (second series), stronger effect = lower value 1.02 | locus YEL061C, strain CIN8, stronger effect = lower value 1.01 | locus YER015W, strain faa2, stronger effect = lower value 1.01 | locus YER016W, strain bim1, stronger effect = lower value 1.03 | locus YER110C, stronger effect = lower value 1.01 | locus YER111C, strain swi4, stronger effect = lower value 1.03 | locus YER155C, strain BEM2 (second series), stronger effect = lower value 1.03 | locus YER155C, strain BEM2, stronger effect = lower value 1.01 | locus YER167W, strain BCK2, stronger effect = lower value 1.01 | locus YFR010W, strain ubp6, stronger effect = lower value 0.999 | locus YGL078C, strain dbp3, stronger effect = lower value 1.01 | locus YGL086W, strain mad1, stronger effect = lower value 0.99 | locus YGL167C, strain pmr1, stronger effect = lower value 1.03 | locus YGL173C, strain kem1, stronger effect = lower value 1.04 | locus YGL227W, strain vid30, stronger effect = lower value 1.03 | locus YGL240W, strain doc1, stronger effect = lower value 1.06 | locus YGL248W, strain PDE1, stronger effect = lower value 1 | locus YGL253W, strain hxk2, stronger effect = lower value 1.01 | locus YGR078C, strain PAC10, stronger effect = lower value 0.977 | locus YGR135W, strain pre9, stronger effect = lower value 0.934 | locus YGR229C, strain SMI1, stronger effect = lower value 0.839 | locus YHR013C, strain ard1, stronger effect = lower value 0.934 | locus YHR027C, strain rpn1, stronger effect = lower value 1.02 | locus YHR030C, strain SLT2, stronger effect = lower value 1.01 and 0.969 | locus YHR079C, strain IRE1 (second series), stronger effect = lower value 1.02 | locus YHR079C, strain IRE1, stronger effect = lower value 0.986 | locus YHR094C, strain hxt1, stronger effect = lower value 1.01 | locus YHR129C, strain ARP1, stronger effect = lower value 1.01 | locus YHR142W, strain chs7, stronger effect = lower value 0.98 | locus YHR200W, strain rpn10, stronger effect = lower value 1.01 | locus YIL066C, strain RNR3, stronger effect = lower value 1.01 | locus YIL073C, strain SPO22, stronger effect = lower value 1.01 | locus YIL125W, strain kgd1, stronger effect = lower value 1 | locus YIR030C, strain dcg1, stronger effect = lower value 1.02 | locus YJL092W, strain hpr5, stronger effect = lower value 1.02 | locus YJL095W, strain BCK1 (second series), stronger effect = lower value 1.02 | locus YJL095W, strain BCK1, stronger effect = lower value 0.974 and 0.973 | locus YJL115W, strain asf1, stronger effect = lower value 1.02 | locus YJL129C, strain trk1, stronger effect = lower value 1.07 | locus YJL134W, strain LCB3, stronger effect = lower value 0.994 | locus YJL154C, strain vps35, stronger effect = lower value 1.01 | locus YJL164C, strain tpk1, stronger effect = lower value 1.02 | locus YJL166W, strain qcr8, stronger effect = lower value 1.03 | locus YJL168C, strain set2, stronger effect = lower value 1.01 | locus YJL187C, strain SWE1 (second series), stronger effect = lower value 1.02 | locus YJL187C, strain SWE1, stronger effect = lower value 1.02 | locus YJR043C, strain POL32, stronger effect = lower value 1.07 | locus YJR066W, strain TOR1, stronger effect = lower value 0.956
active: locus YBR021W, strain FUR4, stronger effect = lower value 0.775 | locus YDR137W, strain rgp1, stronger effect = lower value 1.2 [resistant] | locus YGR252W, strain gcn5, stronger effect = lower value 0.765
